# Screens deposited in PubChem BioAssay by National Center for Advancing Translational Sciences (NCATS).
# Shown are actives, neighbours in structure and some others; about 3.3% of the full set was active somewhere.
# VACV mCherry inh: qHTS for Stage-Specific Inhibitors of Vaccinia Orthopoxvirus: mCherry Reporter Primary qHTS. Potency, µM (titrated, usually from 36.5 µM), inactives show top-dose activity change, negative = inhibition, usual class: inhibitors. Vaccinia virus mCherry reporter infection, fluorescence. AID 720579, 2013. 0.63% of 310,000 active; calls by dose curve; tested in A549 cells; further: nearly all actives have a fitted effect of over 35% in size
# HCV inhibitor: qHTS Assay for Inhibitors of Hepatitis C Virus (HCV); Potency, µM (doses to about 41.8 µM), inactives show top-dose activity change, negative = inhibition, most hits filed as inhibitors; Huh7.5.1 HCVcc-Cre infection, luciferase reporter, 44 h; 3.4% of 340,000 active; active means well fitted inhibition curve with a large enough effect; inconclusive means small, poorly fitted or top-dose-only effect, or another doubt; inactive means no such curve, though single readings can be large or run the other way
#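 HCVcc-Cre virus at an moi near 0.5 was added right after compound to cells cultured 4 h from seeding (1,000 cells/well). Luciferase activity was determined 44 h later, 15 min after substrate addition at RT.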
# Vaccinia Venus: qHTS for Stage-Specific Inhibitors of Vaccinia Orthopoxvirus: Venus Reporter Primary qHTS; Vaccinia virus Venus reporter expression, fluorescence; Potency, µM (top dose mostly 36.5 µM), for the others: top-dose activity change, negative = inhibition, hits mostly inhibitors; 0.46% of 330,000 active; AID 720580, 2013; calls by dose curve; tested in A549 cells; further: nearly all actives have a fitted effect of over 30% in size
# * hit, by the source's call; i = inactive; ? = inconclusive; nt = no result shown; ! = repeats disagree. On the % scale 0 is the no-effect control and ±100 the full control effect; potency means the concentration at half of the fitted maximal effect.
SMILES,VACV mCherry inh,HCV inhibitor,Vaccinia Venus
O=C(Nc1ccc(N2CCOCC2)c(Cl)c1)c1ccc2c(c1)OCCO2,nt,11µM*,nt
Cc1ccc(NC(=O)c2cc(C(C)(C)C)nn2Cc2ccccc2)cc1,-18%,?,-15%
CCOC(=O)c1ccc(CN2CCCC(C)(C(=O)NCCOC)C2)cc1 (stereo not given),-4%,nt,-7%
CCOC(=O)C1CCN(C(=O)CCCn2nc(C)c3c(C)n(-c4ccc(C)cc4)nc3c2=O)CC1,nt,-12%,nt
CCCn1nc(NC(=O)c2ccco2)c2cc3ccccc3nc21,nt,35µM*,nt
Cc1ccc(NC(C(=O)c2ccccc2)c2ccccc2)cc1 (stereo not given),?,-1%,-7%
Cc1nc(C#N)nc(Oc2ccccc2)c1Cl,-27%,nt,-19%
O=C(C[n+]1cccc2cccc(O)c21)c1ccc2ccccc2c1,30%,nt,35%
COc1cc2ccc(=O)oc2c(O)c1O,-13%,-14%,?
c1ccc(CN2CCC(Nc3nc(-c4cccnc4)nc4ccccc34)CC2)cc1,?,?,13µM*
Cc1ccc2nc(SCC(=O)NCC3Cc4cccc(-c5nc(C)cnc5C)c4O3)[nH]c2c1 (stereo not given),-11%,nt,0%
CCN(CC)c1ccc(/C=N/NC(=O)c2ccc3nc[nH]c3c2)c(O)c1,11µM*,5µM*,?
COc1ccccc1N1CCN(C(=O)CCc2c(C)nn(-c3ccc(N4CCCC4)nn3)c2C)CC1,-9%,nt,-9%
O=C1CCC(C(=O)NCc2ccccc2)N1 (stereo not given),i,1%,-10%
Cc1cccnc1-c1cccc2c1OC(CNC(=O)/C=C/c1cccs1)C2 (stereo not given),-6%,nt,4%
N#CCC(=O)N/N=C/c1cn(Cc2ccccc2C#N)c2ccccc12,-4%,24%,-13%
O=C1N(Cc2cccc(Cl)c2)C[C@@H]2C[C@@H](c3cccn3-c3nccs3)N3CCC[C@@]123,?,?,11%
O=C(c1ccco1)N1CCN(C(=O)c2cnn(-c3ccc(F)cc3)c2-n2cccc2)CC1,6%,nt,-16%
COc1ccc(CNC(=O)C[C@H]2C[C@H](C(=O)N3CCOCC3)[C@@]3(C)c4[nH]c5cc(-c6ccco6)ccc5c4CCN3C2=O)cc1OC,?,-2%,-29%
CC1CCC(NC(=O)C2CCN(c3nc4ccccc4s3)CC2)CC1 (stereo not given),-17%,10µM*,-6%
COc1ccccc1-c1cccc([C@@H]2C[C@H]3[C@H](CON3C)CN2Cc2cc(Cl)cc(Cl)c2)c1,-21%,?,4%
COC(=O)[C@@H]1CCCN1Cc1ccc2c(c1)CN(Cc1ccc3c(c1)CCO3)CCO2,-6%,nt,0%
CC(=O)OCCN(C)c1cc(SC(C)C)c2nonc2c1[N+](=O)[O-],i,15%,-7%
O=C(NNC(=O)c1ccccc1O)c1ccc(-c2ccc([N+](=O)[O-])cc2)o1,10µM*,?,?
O=C(c1ccc([N+](=O)[O-])o1)N1CCN(c2nc3c(F)cc(F)cc3s2)CC1,i,0.56µM*,-15%
SMILES,VACV mCherry inh,HCV inhibitor,Vaccinia Venus
COc1cc(=O)n2c(c1C(=O)NCc1ccco1)CCN(C(=O)c1c(F)ccc(F)c1F)CC2,i,nt,0%
Cc1c(C)n(CCc2ccccc2)c2ncnc(NCCCN(C)C)c12,7.1µM*,?,?
CCCN1CCC(N2CCN(c3cccc(C(F)(F)F)c3)CC2)CC1,nt,11µM*,nt
Cc1ccc(OCCCCn2cnc3ccccc32)cc1,-2%,?,-21%
Oc1ccc(Br)cc1-c1cc(-c2ccccc2Cl)[nH]n1,?,7.9µM*,-28%
CCn1ccc2cc(S(=O)(=O)N3CCCN(C(=O)NCC(C)C)CC3)ccc21,-9%,nt,10%
CC(C)c1nn2c(=O)cc(COC(=O)c3ccc(NC(=O)CCc4ccccc4)cc3)nc2s1,i,nt,-10%
CCc1ccc(CN2CCN(Cc3ccc(SC)cc3)CC2)cc1,-30%,10µM*,-29%
COc1ccccc1N(CC(=O)NCCSCc1ccccc1)S(=O)(=O)c1ccccc1,-6%,nt,?
